Reference: PMC4081100, “A DNA-binding-site landscape and regulatory network analysis for NAC transcription factors in Arabidopsis thaliana”

Legend:
Experiment in all cases: universal protein binding microarray (PBM); transcription factors of Arabidopsis thaliana; high values mean tight binding
[1] = target: T1, GST-ANAC092(1-176) (Arabidopsis thaliana, UniProt Q9FKA0 1-176); conditions: protein: recombinant; tags: GST; chain copies: 2; dsDNA, one strand shown
T1 sequence: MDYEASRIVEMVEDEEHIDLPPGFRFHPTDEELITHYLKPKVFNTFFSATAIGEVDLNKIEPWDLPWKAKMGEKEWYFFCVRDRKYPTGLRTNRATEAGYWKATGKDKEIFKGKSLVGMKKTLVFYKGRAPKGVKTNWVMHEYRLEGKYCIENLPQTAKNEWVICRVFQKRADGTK
Summary of the method: (§1)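 Protein amounts were determined by A280 or anti-GST western blot after glutathione–Sepharose 4B purification of GST-tagged proteins induced in cells, with zinc acetate included for zinc-finger proteins. Duplicate runs at 200 to 500 nM final were done on custom all-10-mer Agilent 4 × 180K arrays made double-stranded by primer extension. The normalised enrichment score (E-score) over gapped and ungapped 8-mers is the measure of binding.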

[2] = target: GST-NTL6(1-168) (Arabidopsis thaliana, UniProt Q9SCK6 1-168); conditions: protein: recombinant; tags: GST; chain copies: 2; dsDNA, one strand shown
Chain of GST-NTL6(1-168) (Q9SCK6 1-168): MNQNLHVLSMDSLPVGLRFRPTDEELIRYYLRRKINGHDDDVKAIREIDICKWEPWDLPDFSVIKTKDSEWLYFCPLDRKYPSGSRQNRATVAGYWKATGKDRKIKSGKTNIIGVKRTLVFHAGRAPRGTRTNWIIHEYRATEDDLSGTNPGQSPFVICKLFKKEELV
Summary of the method: as §1

[3] = target: T2, GST-ANAC019 NAC domain (Arabidopsis thaliana, UniProt Q9C932 14-162); conditions: protein: recombinant; tags: GST; chain copies: 2; dsDNA, one strand shown
T2 sequence: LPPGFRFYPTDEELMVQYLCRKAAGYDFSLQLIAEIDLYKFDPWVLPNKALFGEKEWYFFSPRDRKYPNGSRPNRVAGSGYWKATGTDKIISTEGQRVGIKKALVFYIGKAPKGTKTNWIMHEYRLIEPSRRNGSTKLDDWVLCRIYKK
Summary of the method: as §1

[4] = target: T3, GST-ANAC055(1-171) (Arabidopsis thaliana, UniProt Q9LDY8 1-171); conditions: protein: recombinant; tags: GST; chain copies: 2; dsDNA, one strand shown
T3 sequence: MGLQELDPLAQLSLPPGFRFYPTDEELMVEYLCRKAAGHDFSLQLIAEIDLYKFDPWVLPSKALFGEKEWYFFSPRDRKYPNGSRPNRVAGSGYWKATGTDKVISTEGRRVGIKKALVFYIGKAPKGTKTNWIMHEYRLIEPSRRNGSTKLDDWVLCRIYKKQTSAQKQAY
Summary of the method: as §1

[5] = target: T4, GST-ATAF1 NAC domain (Arabidopsis thaliana, UniProt Q39013 7-158); conditions: protein: recombinant; tags: GST; chain copies: 2; dsDNA, one strand shown
T4 sequence: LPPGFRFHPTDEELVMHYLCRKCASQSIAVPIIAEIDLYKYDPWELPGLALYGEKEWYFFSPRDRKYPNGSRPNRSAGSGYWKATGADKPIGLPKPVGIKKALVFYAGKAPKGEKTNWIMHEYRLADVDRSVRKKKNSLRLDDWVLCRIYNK
Summary of the method: as §1

[6] = target: T5, GST-ANAC092(1-285) full length (Arabidopsis thaliana, UniProt Q9FKA0 1-285); conditions: protein: recombinant; tags: GST; chain copies: 2; dsDNA, one strand shown
T5 sequence: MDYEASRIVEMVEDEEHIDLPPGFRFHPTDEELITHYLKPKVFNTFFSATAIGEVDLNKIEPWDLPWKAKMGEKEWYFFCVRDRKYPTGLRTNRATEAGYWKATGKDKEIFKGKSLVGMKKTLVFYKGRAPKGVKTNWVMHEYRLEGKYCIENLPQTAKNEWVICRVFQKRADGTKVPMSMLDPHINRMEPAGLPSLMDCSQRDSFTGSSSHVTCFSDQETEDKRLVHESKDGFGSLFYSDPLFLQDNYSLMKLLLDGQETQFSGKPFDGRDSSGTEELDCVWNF
Summary of the method: as §1

[7] = target: T6, GST-NAP(1-166) (Arabidopsis thaliana, UniProt O49255 1-166); conditions: protein: recombinant; tags: GST; chain copies: 2; dsDNA, one strand shown
T6 sequence: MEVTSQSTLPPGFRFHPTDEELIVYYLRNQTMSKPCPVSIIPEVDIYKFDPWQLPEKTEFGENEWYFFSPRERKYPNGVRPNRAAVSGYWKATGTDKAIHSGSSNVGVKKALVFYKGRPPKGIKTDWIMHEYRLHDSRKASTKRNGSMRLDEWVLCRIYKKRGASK
Summary of the method: as §1

[8] = target: T7, GST-NST2(1-184) (Arabidopsis thaliana, UniProt Q9M274 1-184); conditions: protein: recombinant; tags: GST; chain copies: 2; dsDNA, one strand shown
T7 sequence: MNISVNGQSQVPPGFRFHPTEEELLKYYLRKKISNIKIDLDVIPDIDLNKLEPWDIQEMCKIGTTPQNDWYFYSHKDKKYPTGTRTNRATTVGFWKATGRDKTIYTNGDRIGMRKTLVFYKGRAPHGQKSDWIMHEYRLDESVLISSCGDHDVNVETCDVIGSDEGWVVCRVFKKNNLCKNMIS
Summary of the method: as §1

[9] = target: T8, GST-NTL8 NAC domain (Arabidopsis thaliana, UniProt Q9XIN7 14-156); conditions: protein: recombinant; tags: GST; chain copies: 2; dsDNA, one strand shown
T8 sequence: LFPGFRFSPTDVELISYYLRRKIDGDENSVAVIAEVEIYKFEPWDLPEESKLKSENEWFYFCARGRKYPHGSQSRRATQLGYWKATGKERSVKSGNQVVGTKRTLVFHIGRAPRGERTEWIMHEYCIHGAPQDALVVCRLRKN
Summary of the method: as §1

[10] = target: T9, GST-SND1(1-203) (Arabidopsis thaliana, UniProt Q9LPI7 1-203); conditions: protein: recombinant; tags: GST; chain copies: 2; dsDNA, one strand shown
T9 sequence: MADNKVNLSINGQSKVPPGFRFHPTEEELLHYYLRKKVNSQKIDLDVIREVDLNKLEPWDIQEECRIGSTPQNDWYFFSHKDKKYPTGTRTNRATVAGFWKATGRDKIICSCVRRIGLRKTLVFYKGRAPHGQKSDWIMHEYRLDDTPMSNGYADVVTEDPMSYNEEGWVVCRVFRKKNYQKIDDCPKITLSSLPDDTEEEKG
Summary of the method: as §1

[11] = target: T10, GST-VND3 NAC domain (Arabidopsis thaliana, UniProt Q9FH59 12-162); conditions: protein: recombinant; tags: GST; chain copies: 2; dsDNA, one strand shown
T10 sequence: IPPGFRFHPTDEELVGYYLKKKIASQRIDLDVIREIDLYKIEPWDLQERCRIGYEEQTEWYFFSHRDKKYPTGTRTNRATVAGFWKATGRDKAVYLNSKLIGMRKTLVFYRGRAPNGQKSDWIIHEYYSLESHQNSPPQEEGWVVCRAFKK
Summary of the method: as §1

[12] = target: T11, GST-VND7 NAC domain (Arabidopsis thaliana, UniProt Q9C8W9 9-158); conditions: protein: recombinant; tags: GST; chain copies: 2; dsDNA, one strand shown
T11 sequence: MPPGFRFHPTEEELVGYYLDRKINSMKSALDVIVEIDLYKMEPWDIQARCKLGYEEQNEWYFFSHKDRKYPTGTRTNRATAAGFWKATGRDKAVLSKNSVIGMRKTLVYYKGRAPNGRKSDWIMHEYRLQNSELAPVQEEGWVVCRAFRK
Summary of the method: as §1

[13] = target: GST-WRKY1(266-371) (Arabidopsis thaliana, UniProt Q9SI37 266-371); conditions: protein: recombinant; tags: GST; dsDNA, one strand shown
Chain of GST-WRKY1(266-371) (Q9SI37 266-371): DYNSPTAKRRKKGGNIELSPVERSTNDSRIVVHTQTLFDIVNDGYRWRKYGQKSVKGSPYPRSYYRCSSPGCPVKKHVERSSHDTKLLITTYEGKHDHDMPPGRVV
Summary of the method: as §1

Row | Sequence | binding signal [1] | binding signal [2] | binding signal [3] | binding signal [4] | binding signal [5] | binding signal [6] | binding signal [7] | binding signal [8] | binding signal [9] | binding signal [10] | binding signal [11] | binding signal [12] | binding signal [13]
1 | ACGTAAGT | 0.357 E-score | 0.212 E-score | 0.418 E-score | 0.402 E-score | 0.407 E-score | 0.39 E-score | 0.344 E-score | 0.233 E-score | 0.125 E-score | 0.35 E-score | 0.414 E-score | 0.42 E-score | 0.112 E-score
2 | AACGTAGA | 0.21 E-score | 0.145 E-score | 0.0983 E-score | 0.226 E-score | 0.163 E-score | 0.329 E-score | 0.0935 E-score | 0.34 E-score |  | 0.408 E-score | 0.206 E-score | 0.184 E-score | 0.317 E-score
3 | AAATTGAC | 0.173 E-score | 0.156 E-score | 0.134 E-score | 0.213 E-score | 0.228 E-score | 0.139 E-score | 0.136 E-score | 0.194 E-score | 0.0641 E-score | 0.2 E-score | 0.228 E-score | 0.0875 E-score | 0.45 E-score
4 | GTACGTAA | 0.432 E-score | 0.174 E-score | 0.463 E-score | 0.42 E-score | 0.408 E-score | 0.441 E-score | 0.419 E-score | 0.276 E-score | 0.167 E-score | 0.337 E-score | 0.417 E-score | 0.44 E-score | 0.0843 E-score
5 | TGAAGAAA | 0.188 E-score | 0.339 E-score | 0.151 E-score | 0.114 E-score | 0.129 E-score | 0.0672 E-score | 0.0893 E-score | 0.241 E-score | 0.45 E-score | 0.152 E-score | 0.121 E-score | 0.215 E-score | 0.211 E-score
6 | GATACGTA | 0.381 E-score | 0.0687 E-score | 0.428 E-score | 0.415 E-score | 0.341 E-score | 0.385 E-score | 0.458 E-score | 0.253 E-score |  | 0.257 E-score | 0.405 E-score | 0.424 E-score | 0.0663 E-score
7 | TCACGCAA | 0.488 E-score | 0.0728 E-score | 0.467 E-score | 0.398 E-score | 0.336 E-score | 0.488 E-score | 0.433 E-score | 0.396 E-score | 0.177 E-score | 0.473 E-score | 0.448 E-score | 0.462 E-score | 0.0966 E-score
8 | AATGCGTG | 0.434 E-score | 0.147 E-score | 0.324 E-score | 0.227 E-score | 0.271 E-score | 0.44 E-score | 0.227 E-score | 0.243 E-score |  | 0.288 E-score | 0.286 E-score | 0.254 E-score | 0.087 E-score
9 | ACACGCAA | 0.498 E-score | 0.0863 E-score | 0.484 E-score | 0.473 E-score | 0.439 E-score | 0.498 E-score | 0.487 E-score | 0.47 E-score | 0.218 E-score | 0.477 E-score | 0.477 E-score | 0.482 E-score | 0.172 E-score
10 | CGTCAAAC | 0.109 E-score | 0.0906 E-score | 0.0928 E-score | 0.163 E-score | 0.147 E-score | 0.134 E-score | 0.0647 E-score | 0.159 E-score |  | 0.198 E-score | 0.145 E-score | 0.129 E-score | 0.44 E-score
11 | ATTTCCCC | 0.143 E-score | 0.221 E-score | 0.13 E-score | 0.101 E-score | 0.0697 E-score | 0.175 E-score | 0.0823 E-score | 0.17 E-score | 0.428 E-score | 0.199 E-score | 0.205 E-score | 0.153 E-score | 0.116 E-score
